Screening results from PubChem.
MCF10A rereplic: A quantitative high throughput screen for small molecules that induce DNA re-replication in MCF 10a normal breast cells | MCF 10A DNA re-replication, Hoechst nuclear intensity, 48 h | Potency, µM (doses to about 46.1 µM), most hits filed as activators | 2.9% of 350,000 active | AID 624296, 2012; also: nearly all actives have a fitted effect of over 50% in size
IL1B secr inh: qHTS for Inhibitors of Inflammasome Signaling: IL-1-beta AlphaLISA Primary Screen | 4.7% of 360,000 active | THP-1 LPS/ATP IL-1B secretion, AlphaLISA, 16 h; active compounds read low | activity change, % at 57.5 µM; in the data active = activity change below about -50%; inconclusive = mostly about -30% to -49%
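THP-1 cells pretreated 1 hr with compounds (up to 57.5 uM final), then stimulated with LPS (250 ng/mL final) plus ATP (1.25 mM final); secreted IL-1B measured by AlphaLISA after 16 hr, decreased signal indicating inhibition.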
SW480 rereplic: A quantitative high throughput screen for small molecules that induce DNA re-replication in SW480 colon adenocarcinoma cells. SW480 DNA re-replication, Hoechst DNA content imaging, 48 h. Potency, µM (series often up to 46.1 µM), hits mostly activators. 1.8% of 340,000 active; also: nearly all actives have a fitted effect of over 55% in size
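Quantitative HTS format with DMSO vehicle controls; 48 hr drug incubation at 37 C, then 40 min Hoechst staining and scanning imager measurement at 405 nm excitation.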
TDP1 cell CPT: qHTS for Inhibitors of human tyrosyl-DNA phosphodiesterase 1 (TDP1): qHTS in cells in presence of CPT | chicken DT40 Tdp1-/-;hTDP1 cells + 20 nM CPT, ATP luminescence, 48 h | Potency, µM (titrated, usually from 46.2 µM), hits mostly inhibitors | 12% of 420,000 active | AID 686979, 2013; also: nearly all actives have a fitted effect of over 55% in size
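Cell growth measured by CellTiter-Glo luminescence after a minimum 48 h, 37 C compound exposure with 20 nM CPT in Tdp1-knockout DT40 cells stably expressing hTDP1, seeded 400/well; qHTS titration format.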
TDP1 cell noCPT: qHTS for Inhibitors of human tyrosyl-DNA phosphodiesterase 1 (TDP1): qHTS in cells in absence of CPT | DT40 Tdp1-/- hTDP1 cells, no CPT, ATP luminescence, 48 h | Potency, µM (titrated, usually from 46.2 µM), hits mostly inhibitors | 15% of 420,000 active | AID 686978, 2013; also: nearly all actives have a fitted effect of over 55% in size
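Stably hTDP1-transfected Tdp1-null chicken DT40 cells were treated with library compounds minus camptothecin and grown for at least 48 hr at 37 °C, after which cellular ATP was quantified by luminescence.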
Chronic BCR inh: qHTS Assay to Find Inhibitors of Chronic Active B-Cell Receptor Signaling; ABC-DLBCL IkBa-CBG/CBR reporter, luminescence ratio, 4 h; Potency, µM (top dose mostly 46.1 µM), usual class: inhibitors; 0.05% of 340,000 active; active = well fitted inhibition curve with a large enough effect in the signal ratio, with a control signal flat, not every such curve was filed as active; inconclusive = small, poorly fitted or top-dose-only effect, or effect the other way, or a change in a side signal; the % refers to the signal ratio
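Doxycycline induced both beetle luciferases in TMD8 lymphoma cells; IKK-driven degradation limits the IkappaBalpha-fused green signal, while red luminescence normalises for cell number and nonspecific effects. Compounds tested up to 46 uM, 4 hrs.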
Each line names hits and unclear results; the compound was inactive in the other large screens. This is a sample that favours compounds with a hit; in the whole collection about 19% have one here. Unless noted, calls follow the shape of the dose curve; as a rule, active = well fitted curve in the direction sought with a large enough effect; inconclusive = small, poorly fitted or top-dose-only effect, or another doubt; inactive = no such curve, though single readings can be large; an effect the other way counts as inactive or inconclusive.

Clc1ccc(-c2nc3ccc(Cl)cn3c2CN2CCCCC2)cc1	MCF10A rereplic inconclusive, TDP1 cell CPT inconclusive, TDP1 cell noCPT 16µM
CC1CCN(c2nc(-c3ccc(F)cc3)cc(C(F)(F)F)n2)CC1	MCF10A rereplic inconclusive
NS(=O)(=O)c1ccc(CCNC(=O)c2ccc(Cl)c(S(=O)(=O)N3CCCCC3)c2)cc1	TDP1 cell CPT inconclusive, TDP1 cell noCPT 23µM
COC(=O)C(O)(c1ccc(N(C)C(=O)c2ccc(Cl)c(Cl)c2)cc1)C(F)(F)F (configuration not stated)	TDP1 cell CPT inconclusive, TDP1 cell noCPT inconclusive
O=C1C=C(Nc2ccccc2O)c2ccccc2C1=O	MCF10A rereplic inconclusive, IL1B secr inh -90, SW480 rereplic 6.5µM, TDP1 cell CPT 3.7µM, TDP1 cell noCPT 3.3µM, Chronic BCR inh inconclusive
Nc1c2c(nc3sc4c(c13)CCCC4)CCCCC2	MCF10A rereplic inconclusive, TDP1 cell CPT inconclusive, TDP1 cell noCPT 18µM
COc1cc(OC)c(OC)cc1/C=C1\CCC/C(=C\c2cc(OC)c(OC)cc2OC)C1=O	MCF10A rereplic 16µM, IL1B secr inh -56, SW480 rereplic inconclusive, TDP1 cell CPT inconclusive, TDP1 cell noCPT 23µM, Chronic BCR inh inconclusive
O=S(=O)(c1cc(Cl)cc(Cl)c1)N1Cc2cc(-c3cccc(F)c3)ccc2-n2nncc2C1	TDP1 cell CPT inconclusive, TDP1 cell noCPT inconclusive (no result: MCF10A rereplic, SW480 rereplic, Chronic BCR inh)
COC(=O)C(O)(c1ccc(N(C)C)cc1)C(F)(F)F (configuration not stated)	SW480 rereplic inconclusive
COC(=O)C1=C(c2ccc3ccccc3c2)C[C@@H]2CC[C@H]1N2C(=O)NC1CC1	TDP1 cell CPT 14.6µM, TDP1 cell noCPT 9.2µM
COC(=O)C1=C(c2ccccc2OCc2ccccc2)C[C@@H]2CC[C@H]1N2C(=O)NCCOc1ccccc1Cl	MCF10A rereplic inconclusive, IL1B secr inh inconclusive, TDP1 cell CPT inconclusive, TDP1 cell noCPT inconclusive
NS(=O)(=O)OC(CCc1ccccc1)C(Cl)(Cl)Cl (configuration not stated)	TDP1 cell CPT inconclusive
[Cl-].[Cl-].[Hg+2]	MCF10A rereplic inconclusive, SW480 rereplic inconclusive, TDP1 cell CPT 0.75µM, TDP1 cell noCPT 0.34µM (no result: IL1B secr inh, Chronic BCR inh)
O=c1c2ccccc2nc(-c2ccc([N+](=O)[O-])cc2)n1-c1ccccc1	none
O=c1oc(Cl)c(Cl)c2ccccc12	IL1B secr inh -70.5, TDP1 cell CPT 3.26µM, TDP1 cell noCPT 2.91µM
CCOC(=O)C(O)(c1ccc(NC(=O)c2ccc(Cl)c(Cl)c2)cc1)C(F)(F)F (configuration not stated)	MCF10A rereplic inconclusive, SW480 rereplic inconclusive, TDP1 cell CPT inconclusive, TDP1 cell noCPT 16µM
Cc1cc([N+](=O)[O-])c2ccccc2[n+]1[O-]	MCF10A rereplic 16.4µM, IL1B secr inh -98.6, SW480 rereplic 14.6µM, TDP1 cell CPT 0.0461µM, TDP1 cell noCPT 0.0517µM, Chronic BCR inh inconclusive
C=CCN(CC=C)Cc1c[nH]c2ccccc12	TDP1 cell CPT 12µM, TDP1 cell noCPT inconclusive, Chronic BCR inh inconclusive
C1CN(P2(N3CC3)=NP(N3CC3)(N3CC3)=NP(N3CC3)(N3CC3)=N2)CCO1 (configuration not stated)	TDP1 cell CPT 0.58µM, TDP1 cell noCPT 1.3µM (no result: MCF10A rereplic, SW480 rereplic, Chronic BCR inh)
COC(=O)C1=C(c2c(C)noc2C)C[C@@H]2CC[C@H]1N2C(=O)NCC1CC1	none
O=S(c1ccccc1)c1ccccc1	none (no result: Chronic BCR inh)
C[C@@H]1O[C@@H](O[C@@H]2C=C3CC[C@@H]4[C@H](CC[C@]5(C)[C@@H](c6ccc(=O)oc6)CC[C@]45O)[C@@]3(C)CC2)[C@H](O)[C@H](O)[C@H]1O	TDP1 cell CPT 0.143µM, TDP1 cell noCPT 0.128µM (no result: MCF10A rereplic, IL1B secr inh, SW480 rereplic, Chronic BCR inh)
CO[C@H]1C[C@H](O[C@H]2[C@H](C)O[C@@H](O[C@@H]3/C(C)=C/C[C@@H]4C[C@@H](C[C@]5(C=C[C@H](C)[C@@H](C6CCCCC6)O5)O4)OC(=O)[C@@H]4C=C(C)[C@@H](O)[C@H]5OC/C(=C\C=C\[C@@H]3C)[C@]54O)C[C@@H]2OC)O[C@@H](C)[C@@H]1O	TDP1 cell CPT 2.7µM, TDP1 cell noCPT 4.7µM (no result: MCF10A rereplic, IL1B secr inh, SW480 rereplic, Chronic BCR inh)
CN1CCN(c2cccc3c2C(=O)c2ccccc2C3=O)CC1	IL1B secr inh -60, TDP1 cell CPT inconclusive
CCC1CN1P(=S)(N1CC1CC)N1CC1CC (configuration not stated)	TDP1 cell CPT inconclusive, TDP1 cell noCPT inconclusive (no result: Chronic BCR inh)
COC(=O)C1=C(c2cccc(OCc3ccccc3)c2)C[C@@H]2CC[C@H]1N2C(=O)NCCc1ccc(F)cc1	IL1B secr inh inconclusive, TDP1 cell CPT inconclusive, TDP1 cell noCPT 16µM
CC1CCC(NC(=O)c2cc3c(=O)n(C)c4ccccc4c3n2C)CC1 (configuration not stated)	MCF10A rereplic inconclusive, TDP1 cell CPT 9.2µM, TDP1 cell noCPT inconclusive, Chronic BCR inh inconclusive
COC(=O)[C@@H]1N=C(c2ccc(OC)cc2)O[C@]12C(=O)N(Cc1ccccc1)c1ccccc12	TDP1 cell CPT inconclusive, TDP1 cell noCPT inconclusive (no result: MCF10A rereplic, SW480 rereplic, Chronic BCR inh)
CC(C)(C)N1CC(C(=O)c2ccccc2)C1c1ccccc1 (configuration not stated)	IL1B secr inh -80 (no result: Chronic BCR inh)
COC(=O)C1=C(c2ccc(C(C)=O)cc2)C[C@@H]2CC[C@H]1N2C(=O)NCCOc1ccccc1Cl	TDP1 cell CPT 23µM, TDP1 cell noCPT inconclusive
COc1ccc(CN2C(=O)NC(=O)/C(=C/c3ccc([N+](=O)[O-])o3)C2=O)cc1	none (no result: MCF10A rereplic, IL1B secr inh, SW480 rereplic, TDP1 cell CPT, TDP1 cell noCPT)
COc1ccc2c(c1)CCCC2=O	none (no result: Chronic BCR inh)
CNc1ccc2c3c(cccc13)C(=O)N(C)C2=O	TDP1 cell CPT inconclusive, TDP1 cell noCPT inconclusive, Chronic BCR inh inconclusive
COC(=O)c1cc(NC(=O)Nc2cccc(Cl)c2)ccc1Cl	IL1B secr inh -97, TDP1 cell CPT 16µM, TDP1 cell noCPT 18µM, Chronic BCR inh inconclusive
O=C(Nc1cccc(Cl)c1)c1cnc[nH]1	Chronic BCR inh inconclusive
CC(C)CN1CCC2(CC1)CCN(C(=O)Oc1ccccc1)CC2	none (no result: MCF10A rereplic, IL1B secr inh, SW480 rereplic, Chronic BCR inh)
